This is an account of results in PubChem BioAssay (NCI).

The panel holds about 83,000 compounds, 20% with a hit somewhere; the sample as a whole holds those more often.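 Treatment: one concentration, 48 hours, 96-well format. Scoring: percent growth, with anything below 10 considered active.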 A number with no mark means an inactive call. Calls of active or inactive are those of the source.

In the assay the test system is HL-60(TB) leukemia. As to the kind of experiment: NCI-60 one-dose screen, 48 h (100 = growth as untreated, 0 = no growth, -100 = all killed). Particulars: 10 µM unless noted.
In the case of `Clc1ccc(COc2ccc(Nc3ncnc4onc(-c5ccccc5)c34)cc2)cc1`, the growth is 98.8%.
For the compound `CC[C@H](C)[C@@H](C(=O)OC)n1cc(CNC(=O)[C@@H](Cc2ccccc2)NC(=O)OCc2ccccc2)nn1`, the growth is 104%.
For `CC(C)C1=NOC(=O)C1=Cc1cn(-c2ccco2)nc1-c1ccccc1` the value was 3.89% (active); for `CCCc1cc(C(N)=S)ccn1`, 103%; for `CN(C)c1ccc2c(c1)/C(=N/O)c1ccccc1-2`, 87.3%.
For `C=C1C(=O)O[C@H]2[C@H]1CC/C(Cn1cc(-c3ccccc3C(F)(F)F)nn1)=C\CC[C@@]1(C)O[C@@H]21` the value was -13.3% (active).
For `CC(NC(=O)Oc1cccc2ccccc12)c1ccccc1` (centres undefined) the value was 44.8%; for `O=C(Cc1ccc([N+](=O)[O-])cc1)Oc1ccccc1`, 105%.
For the compound `O=C1/C=C/[C@@H](O)[C@@H]2C[C@@H](O)C[C@H]2/C=C/CCC[C@H](CO)O1`, the growth was -25.4% (active).
With `Cc1c(O)c(=O)ccn1C1CCC(CC2CCC(n3ccc(=O)c(O)c3C)CC2)CC1` (centres undefined) the figure was -0.371% (active); with `CCN1C(=O)N(CC)C2C1NN=c1s/c(=C\c3ccc(OC)cc3)c(=O)n12` (centres undefined), -45.9% (active).
`COc1ccc(-c2cc(-c3ccc(Nc4nc(Nc5ccc(Cl)cc5)nc(Nc5ccc(Cl)cc5)n4)cc3)nc(N)c2C#N)cc1`: the growth is 28.3%.
With `O=C(COc1ccc(/C=C2\Oc3ccc4ccccc4c3C2=O)cc1)c1ccc([N+](=O)[O-])cc1` the figure was 75.9%; with `NCCOc1ccccc1/C=C1\c2ccccc2-c2ccc([N+](=O)[O-])cc21`, -59.3% (active).
